The results in this text go back to PubChem BioAssay.

“And” between values parts separate entries of the source, which are not always exact repeats. Equal entries are not always repeated. Inconclusive results are not listed. The source made the active and inactive calls.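 The calls were made as follows, unless noted: active = response below a set limit, under 55% cells CD8-positive and vesicle-bound, and CD8 cells' 90th-percentile brightness under 279; inactive = the rest.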

Experiment [1] is described as follows: rapamycin-like changes in RPL19A-GFP expression – cell-based, S. cerevisiae, multiplex flow cytometry, primary screen (AID 1862; in the data active = percent of DMSO control GFP below about 86%;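 also: lower values mimic rapamycin by blocking the RPL19A rise seen in DMSO cells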). The conditions noted are these: S. cerevisiae RPL19A-GFP strain, flow cytometry fluorescence, 3 h; at 10 µM; stronger effect = lower value. (Flow cytometry measures light scatter and fluorescence of single cells or particles in a stream.)
Experiment [2] is described as follows: TOR pathway GLN3 branch reporter MEP2-GFP changes – S. cerevisiae, multiplex flow cytometry, primary screen (AID 1867;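 active = GFP response, as percent of the DMSO control, above the screen-wide mean plus 3 SD, about 139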;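 also: median GFP channel fluorescence of barcode-gated MEP2-GFP cells measured by flow cytometry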). The conditions noted are these: S. cerevisiae MEP2-GFP strain, 3 h, at 10 µM, stronger effect = higher value, 100% means same as DMSO wells.
Experiment [3] can be described thus: TOR pathway RTG branch CIT2 reporter changes – S. cerevisiae, GFP fusion, multiplex flow cytometry, primary screen (AID 1870;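 active = percent response above a set limit, the screen-wide mean plus 3 SD, cut at about 130% in these data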;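 also: barcoded CIT2-GFP strain pooled with four other GFP strains with rapamycin as positive control; median GFP fluorescence per well over plate mean of DMSO wells so 100% = DMSO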). The conditions noted are these: S. cerevisiae CIT2-GFP expression, 3 h, at 10 µM, stronger effect = higher value.
A short description of experiment [4]: TOR pathway LAP4-GFP level changes – S. cerevisiae, multiplex flow cytometry, primary screen (AID 1873;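 active = GFP signal, as percent of the solvent control, above the screen mean plus 3 SD, about 149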). As to conditions: S. cerevisiae LAP4-GFP expression, 3 h, at 10 µM, stronger effect = higher value.
The nature of experiment [5]: yeast AGP1-GFP level changes, GLN3 branch – cell-based, multiplex flow cytometry, S. cerevisiae, primary screen (AID 1887;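 active = GFP signal above the screen-wide mean plus 3 SD, that is over about 124.5% of the solvent control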;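 also: AGP1-GFP fusion strain of S. cerevisiae within a five-strain barcoded multiplex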). As to conditions: 3 h, at 10 µM, stronger effect = higher value.
Experiment [6] in a line: reduced mouse 2C T cell binding to pMHC/ICAM-1 vesicles – MLPCN validation set, flow cytometry, LFA-1/ICAM-1 modulator project, pilot screen (AID 2523).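 As to vesicle binding response: mean PE anti-B7-1 fluorescence of CD8+ cells relative to row control; 100% = QL9-loaded vesicles with DMSO vehicle in the same plate row.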 The conditions noted are these: 2C mouse CD8+ T cells, at 7 µM, stronger effect = lower value; double positive events: measured here: CD8+/vesicle+ event percentage.
For experiment [7], the target named is Integrin beta-1 (Homo sapiens) + Integrin alpha-4 (Homo sapiens) (UniProt P13612+P05556). Description: alpha4beta1 integrin LIBS antibody binding reduction – U937 cells, HUTS-21 mAb, flow cytometry, validation set, VLA-4 allosteric modulator project, pilot screen (AID 2674;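 active = inhibition above 50%, about 3 SD of the validation set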;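 also: antibody binding induced by the VLA-4 ligand LDV present at three times its Kd; 0% = LDV ligand with antibody and no compound and 100% = antibody without LDV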). As to conditions: HUTS-21 LIBS mAb binding, at 6.7 µM, stronger effect = higher value, binding induced by LDV ligand.

Experiment [8] in a line: calorie-restriction mimetic ROS inhibitors, yeast – validation compound set, pilot screen (AID 2706;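 active = superoxide response below 65% of plate, a cut near 3 SD across the whole screen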;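 also: yeast exposed to compound for one week at 30 degrees C before staining; 100% = mean of all compound wells on the same plate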). As to conditions: S. cerevisiae aging, superoxide DHE fluorescence; at 10 µM; stronger effect = lower value.
Experiment [9] has as its target Beta-adrenergic receptor kinase 1 (Homo sapiens) (UniProt P25098). The experiment is described as follows: GRK2 binders displacing RNA aptamer, biochemical, validation, human GRK2, bead flow cytometry (AID 488806;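 active = aptamer binding inhibition above 30%, about 3 SD of noise from non-fluorescent compounds; inactive = inhibition at or below 30%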). As to conditions: bead-bound GRK2, FAM-aptamer displacement, at 10 µM, stronger effect = higher value.
The target in experiment [10] is Beta-2 adrenergic receptor (Homo sapiens) (UniProt P07550). The experiment is described as follows: agonist-induced loss of surface beta2AR – cell-based, FAP fluorogen, flow cytometry, validation set, pilot screen (AID 504459;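 active = percent response above 42, roughly 3 SD of non-fluorescent test compounds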;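 also: agonist-driven loss of surface beta2AR via internalization measured by FAP dye flow cytometry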). The conditions noted are these: Am2.2-beta2AR cells, at 10 µM, stronger effect = higher value.
In experiment [11] the target is AP-2 complex subunit beta (Homo sapiens) (UniProt P63010). The experiment is described as follows: beta-arrestin/AP2 interaction blockers – biochemical, validation set, GST-AP2 beads, flow cytometry, pilot screen (AID 504541;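 active = inhibition above 54%, about 3 SD of non-fluorescent compounds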;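 also: AP2 carries R879A mutation and is captured from E. coli lysate; bead-bound FITC arrestin peptide fluorescence measuring arrestin peptide binding to AP2; 0% = DMSO wells and 100% = excess unlabeled arrestin peptide control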). The conditions noted are these: FITC arrestin peptide, at 10 µM, stronger effect = higher value, AP2 beta2 appendage fragment, R879A mutant.
Experiment [12] is described as follows: cytosolic pH regulators acting via V-ATPase – S. cerevisiae, pHLuorin, HTS validation (AID 504600; in the data active = response above about 15%;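 also: plate controls were DMSO for no effect and reference compound for full effect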). As to conditions: V-ATPase proton transport, at 10 µM, stronger effect = higher value.
Experiment [13] relates to anti-desmoglein-3 scFv antibody binding to human DSG3. Description: blockers of pathogenic pemphigus antibody–desmoglein-3 binding – biochemical, validation compound set, bead-based, flow cytometry, pilot screen (AID 588368;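 active = binding below the plate cutoff, the plate median minus 3 SD, with a reading above zero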;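 also: signal is the median channel fluorescence of bead-bound GFP antibody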). The conditions noted are these: Protein G beads, DSG3-Fc, scFv-GFP binding, at 10 µM, stronger effect = lower value.
A short description of experiment [14]: Nile Red efflux blockade in pump-expressing yeast – validation compound set, multiplex, phenotypic, pilot screen (AID 588506;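 active = efflux inhibition above 0.42, the validation set average plus 4 SD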;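 also: Nile Red retained in cells so higher fluorescence means more efflux inhibition; 0 = negative control wells and 1 = enniatin B 25 µM full block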). The conditions noted are these: S. cerevisiae pump-expressing triplex, Nile Red efflux flow cytometry; at 10 µM; stronger effect = higher value; the pumps come from Candida albicans.
In experiment [15] the target is ATP-binding cassette sub-family B member 6 (Homo sapiens) (UniProt Q9NP58). The experiment is described as follows: blockers of ABCB6-driven porphyrin uptake – K562-ABCB6 cells, flow cytometry, validation set, pilot screen (AID 588550;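 active = inhibition above the screen-wide mean plus 3 SD, about 51%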;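 also: 0% = DMSO wells and 100% = benzethonium chloride 70 µM positive control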). As to conditions: K562-ABCB6 porphyrin accumulation, 1 h, at 10 µM, stronger effect = higher value.
The nature of experiment [16]: AML differentiation inducers, ER-HoxA9 marrow cells – cell-based, GFP/MAC1 double positive, flow cytometry, validation set, primary screen (AID 588685;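 active = differentiation response of at least 50%, scaled between solvent and reference control, from cells with both markers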;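 also: compound exposure lasts four days before antibody staining and flow analysis; 0% = DMSO wells and 100% = 5 µM fulvestrant positive control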). As to conditions: stronger effect = higher value, normalized: vehicle 0, fulvestrant 100.

Chain of Beta-adrenergic receptor kinase 1 (Homo sapiens) (P25098 whole entry, looked up): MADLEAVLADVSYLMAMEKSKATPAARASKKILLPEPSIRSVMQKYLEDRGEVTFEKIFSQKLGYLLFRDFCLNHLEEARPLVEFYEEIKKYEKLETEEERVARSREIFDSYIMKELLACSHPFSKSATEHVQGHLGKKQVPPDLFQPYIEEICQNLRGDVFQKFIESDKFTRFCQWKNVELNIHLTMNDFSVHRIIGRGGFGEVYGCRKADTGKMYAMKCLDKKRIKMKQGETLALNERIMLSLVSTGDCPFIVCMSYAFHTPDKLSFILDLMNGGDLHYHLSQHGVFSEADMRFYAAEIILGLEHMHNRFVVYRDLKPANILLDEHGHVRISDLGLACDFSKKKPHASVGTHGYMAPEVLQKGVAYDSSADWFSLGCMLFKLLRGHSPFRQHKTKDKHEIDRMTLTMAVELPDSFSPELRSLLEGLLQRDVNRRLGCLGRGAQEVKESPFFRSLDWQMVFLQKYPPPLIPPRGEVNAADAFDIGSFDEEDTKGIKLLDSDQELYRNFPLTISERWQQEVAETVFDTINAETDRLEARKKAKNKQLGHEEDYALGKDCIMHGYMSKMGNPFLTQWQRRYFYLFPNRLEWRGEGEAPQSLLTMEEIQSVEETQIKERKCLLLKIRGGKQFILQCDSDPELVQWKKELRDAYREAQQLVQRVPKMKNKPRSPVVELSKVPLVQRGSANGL
Chain of ATP-binding cassette sub-family B member 6 (Homo sapiens) (Q9NP58 whole entry, looked up): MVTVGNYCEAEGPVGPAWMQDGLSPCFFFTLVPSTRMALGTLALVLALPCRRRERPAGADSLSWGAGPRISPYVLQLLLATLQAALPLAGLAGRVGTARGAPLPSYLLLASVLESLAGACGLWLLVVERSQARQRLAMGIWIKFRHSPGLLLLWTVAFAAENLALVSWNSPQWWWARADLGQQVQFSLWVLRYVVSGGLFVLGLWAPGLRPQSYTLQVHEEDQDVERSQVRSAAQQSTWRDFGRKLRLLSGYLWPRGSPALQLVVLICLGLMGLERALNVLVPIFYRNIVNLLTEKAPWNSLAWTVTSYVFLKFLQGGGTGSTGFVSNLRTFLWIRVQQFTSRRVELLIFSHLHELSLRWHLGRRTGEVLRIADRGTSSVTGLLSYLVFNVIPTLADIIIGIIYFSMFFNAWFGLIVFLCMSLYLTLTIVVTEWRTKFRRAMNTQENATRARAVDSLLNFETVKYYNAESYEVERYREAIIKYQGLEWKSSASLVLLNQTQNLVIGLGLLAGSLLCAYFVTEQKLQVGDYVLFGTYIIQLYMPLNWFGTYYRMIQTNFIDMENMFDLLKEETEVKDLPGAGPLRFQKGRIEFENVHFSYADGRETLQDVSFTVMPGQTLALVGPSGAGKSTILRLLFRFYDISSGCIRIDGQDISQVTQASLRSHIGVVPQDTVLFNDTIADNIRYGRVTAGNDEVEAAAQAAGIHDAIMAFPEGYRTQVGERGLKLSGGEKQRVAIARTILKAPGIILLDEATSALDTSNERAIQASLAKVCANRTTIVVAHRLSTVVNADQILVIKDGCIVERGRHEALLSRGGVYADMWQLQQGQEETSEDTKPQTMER
Chain of Beta-2 adrenergic receptor (Homo sapiens) (P07550 whole entry, looked up): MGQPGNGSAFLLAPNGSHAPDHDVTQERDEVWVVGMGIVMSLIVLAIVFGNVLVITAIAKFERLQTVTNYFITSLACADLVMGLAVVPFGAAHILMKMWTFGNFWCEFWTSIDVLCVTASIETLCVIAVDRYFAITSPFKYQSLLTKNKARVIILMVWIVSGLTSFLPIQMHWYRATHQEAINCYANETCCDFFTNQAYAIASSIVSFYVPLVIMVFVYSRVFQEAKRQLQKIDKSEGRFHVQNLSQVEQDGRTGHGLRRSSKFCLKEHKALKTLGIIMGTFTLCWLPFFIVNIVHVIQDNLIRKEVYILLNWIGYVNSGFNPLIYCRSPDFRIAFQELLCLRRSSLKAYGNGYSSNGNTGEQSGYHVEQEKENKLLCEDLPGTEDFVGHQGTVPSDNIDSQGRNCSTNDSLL
Chain of AP-2 complex subunit beta (Homo sapiens) (P63010 whole entry, looked up, the tested form may be a part, one chain of several): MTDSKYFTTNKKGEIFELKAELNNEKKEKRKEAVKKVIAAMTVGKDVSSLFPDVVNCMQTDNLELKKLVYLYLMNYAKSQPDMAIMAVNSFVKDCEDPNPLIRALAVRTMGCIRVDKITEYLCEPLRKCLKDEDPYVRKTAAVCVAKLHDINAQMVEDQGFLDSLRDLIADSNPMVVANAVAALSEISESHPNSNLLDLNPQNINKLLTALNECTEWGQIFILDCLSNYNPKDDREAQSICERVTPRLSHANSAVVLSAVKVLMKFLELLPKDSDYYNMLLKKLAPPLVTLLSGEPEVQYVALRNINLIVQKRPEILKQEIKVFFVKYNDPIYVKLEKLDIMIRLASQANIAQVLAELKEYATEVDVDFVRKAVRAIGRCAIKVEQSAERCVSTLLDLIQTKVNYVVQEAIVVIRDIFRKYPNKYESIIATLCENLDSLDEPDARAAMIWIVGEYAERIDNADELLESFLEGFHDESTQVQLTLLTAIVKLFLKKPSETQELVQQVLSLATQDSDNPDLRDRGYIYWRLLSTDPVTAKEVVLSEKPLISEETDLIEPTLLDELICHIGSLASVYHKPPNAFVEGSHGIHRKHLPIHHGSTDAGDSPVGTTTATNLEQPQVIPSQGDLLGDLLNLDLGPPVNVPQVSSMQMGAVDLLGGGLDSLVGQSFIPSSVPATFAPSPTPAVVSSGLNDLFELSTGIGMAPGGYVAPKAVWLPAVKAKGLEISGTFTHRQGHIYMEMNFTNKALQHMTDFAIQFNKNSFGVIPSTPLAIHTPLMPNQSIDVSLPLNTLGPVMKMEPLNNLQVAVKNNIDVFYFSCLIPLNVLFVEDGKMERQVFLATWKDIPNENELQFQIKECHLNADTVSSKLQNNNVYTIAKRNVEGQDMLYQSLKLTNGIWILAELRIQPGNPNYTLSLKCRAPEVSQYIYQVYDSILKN
Chain of Integrin beta-1 (Homo sapiens) + Integrin alpha-4 (Homo sapiens) (P05556 whole entry, looked up): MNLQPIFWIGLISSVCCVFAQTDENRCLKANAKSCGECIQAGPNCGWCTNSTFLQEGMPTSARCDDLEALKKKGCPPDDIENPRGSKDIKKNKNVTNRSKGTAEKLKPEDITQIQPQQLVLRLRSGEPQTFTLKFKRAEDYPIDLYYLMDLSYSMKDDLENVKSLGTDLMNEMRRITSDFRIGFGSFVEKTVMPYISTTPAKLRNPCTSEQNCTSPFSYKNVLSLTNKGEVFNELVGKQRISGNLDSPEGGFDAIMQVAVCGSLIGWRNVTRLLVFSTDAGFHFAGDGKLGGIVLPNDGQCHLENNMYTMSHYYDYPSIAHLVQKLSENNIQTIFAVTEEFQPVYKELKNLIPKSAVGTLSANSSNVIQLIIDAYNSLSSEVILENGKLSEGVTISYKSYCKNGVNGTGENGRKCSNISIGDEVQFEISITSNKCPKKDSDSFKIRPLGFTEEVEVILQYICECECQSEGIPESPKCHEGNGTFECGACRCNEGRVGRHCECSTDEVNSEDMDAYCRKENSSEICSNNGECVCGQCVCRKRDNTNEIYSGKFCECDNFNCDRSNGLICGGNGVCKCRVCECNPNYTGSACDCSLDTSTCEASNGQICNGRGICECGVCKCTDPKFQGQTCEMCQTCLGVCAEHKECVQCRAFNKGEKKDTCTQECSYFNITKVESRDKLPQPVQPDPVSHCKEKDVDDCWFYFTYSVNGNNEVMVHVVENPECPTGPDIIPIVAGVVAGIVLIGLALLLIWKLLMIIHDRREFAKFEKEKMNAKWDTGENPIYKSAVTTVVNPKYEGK
Chain of Integrin beta-1 (Homo sapiens) + Integrin alpha-4 (Homo sapiens) (P13612 whole entry, looked up): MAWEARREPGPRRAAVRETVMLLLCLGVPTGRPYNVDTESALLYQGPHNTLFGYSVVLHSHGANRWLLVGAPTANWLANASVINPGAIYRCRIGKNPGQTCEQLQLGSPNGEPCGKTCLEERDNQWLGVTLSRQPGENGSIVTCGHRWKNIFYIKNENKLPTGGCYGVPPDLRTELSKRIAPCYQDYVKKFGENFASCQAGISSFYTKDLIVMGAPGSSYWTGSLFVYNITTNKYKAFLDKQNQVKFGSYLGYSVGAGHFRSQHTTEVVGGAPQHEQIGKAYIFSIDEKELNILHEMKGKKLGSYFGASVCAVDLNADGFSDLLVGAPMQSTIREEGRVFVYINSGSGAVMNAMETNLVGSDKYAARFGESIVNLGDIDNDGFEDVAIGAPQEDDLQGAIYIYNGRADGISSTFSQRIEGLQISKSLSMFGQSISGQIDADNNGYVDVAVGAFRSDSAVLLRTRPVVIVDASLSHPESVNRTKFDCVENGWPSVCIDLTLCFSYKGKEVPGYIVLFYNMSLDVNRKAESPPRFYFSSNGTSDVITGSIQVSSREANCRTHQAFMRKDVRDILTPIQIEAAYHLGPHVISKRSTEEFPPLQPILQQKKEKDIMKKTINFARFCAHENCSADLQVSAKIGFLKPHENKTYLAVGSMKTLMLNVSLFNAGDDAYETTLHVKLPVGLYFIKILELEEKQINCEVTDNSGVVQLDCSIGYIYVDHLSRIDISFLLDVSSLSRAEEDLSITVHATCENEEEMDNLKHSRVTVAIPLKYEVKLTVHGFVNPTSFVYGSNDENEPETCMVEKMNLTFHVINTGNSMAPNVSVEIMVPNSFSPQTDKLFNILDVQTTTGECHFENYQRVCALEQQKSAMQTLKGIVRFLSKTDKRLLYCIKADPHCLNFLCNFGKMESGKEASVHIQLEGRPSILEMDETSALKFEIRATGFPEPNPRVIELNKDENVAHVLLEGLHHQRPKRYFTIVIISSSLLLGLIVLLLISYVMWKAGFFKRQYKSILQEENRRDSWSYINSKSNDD

Regarding `CC12CCC(C(=O)NCc3ccccn3)(OC1=O)C2(C)C` (stereo not given), in [1], the percent of DMSO control GFP was 102% (inactive). Moreover, the GFP response vs DMSO was 103% (inactive) in experiment [2] and 98% (inactive) in [4]. In addition, in [3], the percent response of DMSO control is 103% (inactive). For the same compound, in [5], the GFP response, % of DMSO was 103% (inactive). This compound also registered a double positive events in experiment [6] of 61.8%. Also, the vesicle binding response in experiment [6] is 167% (inactive). Besides, the inhibition (usually the drop in the measured response relative to a control, in per cent) in [7] was 1.59% (inactive); in [11] it was 6.09% (inactive); in [15], 33% (inactive). Besides, the superoxide response (% of plate) in [8] is 92.4% (inactive). Also, in experiment [9], the aptamer binding inhibition was 0% (inactive). Further, the values for the response in experiment [10] and in [12] were -3.72% (inactive) and -2.31% (inactive), respectively. In addition, in [13], the binding (% of control) was 104% (inactive). The efflux inhibition (fraction of control) in [14] is -0.24 (inactive). Besides, the differentiation response in [16] was 5.67% (inactive).

Take `CC(=O)OCC[N+](C)(C)C`: in experiment [1], the percent of DMSO control GFP is 95.9% (inactive). In addition, the values for the GFP response vs DMSO in [2] and in [4] were 116% (inactive) and 83.6% (inactive), respectively. Also, the percent response of DMSO control in experiment [3] was 101% (inactive). The GFP response, % of DMSO in experiment [5] is 105% (inactive). Further, in experiment [6], the double positive events was 61.2% and 60.9%. In experiment [6], the vesicle binding response was 178% (inactive) and 161% (inactive). Further, the inhibition is -20.7% (inactive) and 1.44% (inactive) in [7]; -8.61% (inactive) and -2% (inactive) in [11]; 6% (inactive) and 10% (inactive) in experiment [15]. Further, the superoxide response (% of plate) in experiment [8] was 90.4% (inactive) and 67.4% (inactive). Besides, in experiment [9], the aptamer binding inhibition was 4% (inactive) and 1% (inactive). The response is -3.17% (inactive) and -8.19% (inactive) in [10]; 2.52% (inactive) and -3.48% (inactive) in experiment [12]. Besides, the binding (% of control) in experiment [13] was 102% (inactive) and 106% (inactive). In addition, the efflux inhibition (fraction of control) in experiment [14] is 0.09 (inactive) and 0 (inactive). Moreover, in [16], the differentiation response is 2.46% (inactive) and -2.03% (inactive).

With `Nc1nc(Cl)nc2c1ncn2[C@@H]1O[C@H](CO)[C@@H](O)[C@H]1O`, the percent of DMSO control GFP in experiment [1] was 92.4% (inactive). Also, the GFP response vs DMSO in experiment [2] was 128% (inactive); in experiment [4] it was 80.3% (inactive). Further, the percent response of DMSO control in experiment [3] was 101% (inactive). The GFP response, % of DMSO in experiment [5] was 102% (inactive). The same compound gave a double positive events in experiment [6] of 57.5%. Moreover, the vesicle binding response in experiment [6] is 109% (inactive). For the same compound, the figures for the inhibition in experiment [7], in [11] and in experiment [15] were 2.58% (inactive), 1.36% (inactive) and 9% (inactive), respectively. The superoxide response (% of plate) in experiment [8] was 95.9% (inactive). Further, in experiment [9], the aptamer binding inhibition is 6% (inactive). Moreover, the response in experiment [10] was -6.94% (inactive); in experiment [12], 10.6% (inactive). The binding (% of control) in [13] was 104% (inactive). For the same compound, the efflux inhibition (fraction of control) in experiment [14] was 0.3 (inactive). Moreover, the differentiation response in [16] is 1.64% (inactive).

Take `O=C1C(=O)N2C(=C1C(=O)N1CCCCCC1)c1ccccc1CC21CCCC1`: in experiment [1], the percent of DMSO control GFP was 92.2% (inactive). Also, the GFP response vs DMSO in experiment [2] is 109% (inactive); in [4] it was 120% (inactive). Further, the percent response of DMSO control in experiment [3] is 86.3% (inactive). Further, in experiment [5], the GFP response, % of DMSO is 99.8% (inactive). The double positive events in [6] was 59.4%. For the same compound, in [6], the vesicle binding response was 201% (inactive). For the same compound, the inhibition was 9.13% (inactive) in [7], 31.8% (inactive) in [11] and 3% (inactive) in experiment [15]. The superoxide response (% of plate) in [8] was 115% (inactive). Further, in experiment [9], the aptamer binding inhibition was 3% (inactive). The figures for the response in [10] and in [12] were -8.46% (inactive) and -1.64% (inactive), respectively. Also, the binding (% of control) in [13] is 105% (inactive). The efflux inhibition (fraction of control) in [14] is -0.13 (inactive). For the same compound, in experiment [16], the differentiation response was 5.6% (inactive).

Turning to `O=C(CCSc1ccccc1)N1CCCC1`, the percent of DMSO control GFP in experiment [1] was 109% (inactive). Further, the values for the GFP response vs DMSO in experiment [2] and in experiment [4] were 109% (inactive) and 104% (inactive), respectively. In experiment [3], the percent response of DMSO control is 104% (inactive). Also, the GFP response, % of DMSO in experiment [5] is 112% (inactive). Further, the double positive events in [6] amounted to 67.6%. The vesicle binding response in experiment [6] was 193% (inactive). In addition, the inhibition in [7] was 3.98% (inactive); in experiment [11], 33.8% (inactive); in [15], 5% (inactive). Also, the superoxide response (% of plate) in experiment [8] was 109% (inactive). Besides, the aptamer binding inhibition in experiment [9] is 5% (inactive). Further, the results for the response in experiment [10] and in experiment [12] were -4.18% (inactive) and -0.71% (inactive), respectively. The binding (% of control) in [13] is 91.3% (inactive). In addition, in [14], the efflux inhibition (fraction of control) was -0.15 (inactive). Further, in experiment [16], the differentiation response was -0.36% (inactive).
